# Reference: the supplement of paper PMC8728848
# The sample as a whole holds a higher share of the strongest signals than the screen did.
# Assays:
# Experiment in all cases: glycan array binding signal (z-score within array); higher = stronger binding
# Settings in all cases: glycan notation: IUPAC condensed, linker removed
# [1] = target: Fuc(a1-3)[Gal3S(b1-4)]Glc
# Method in brief: (§1)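 The binding signal is a Z-score computed within each array. Data were drawn from 3228 arrays in the Consortium for Functional Glycomics database, restricted to those with a known protein sequence. Scores were averaged over arrays of the same protein sequence at different concentrations or buffers, and over linkers, and negative values can be taken as non-binding.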
# [2] = target: Fuc(a1-3)[GalNAc(b1-4)]Gal(b1-4)GlcNAc
# Method in brief: as §1
# [3] = target: Gal(a1-2)Gal
# Method in brief: as §1
# [4] = target: Gal(a1-4)Gal(b1-4)Gal
# Method in brief: as §1
# [5] = target: Gal(b1-3)Gal
# Method in brief: as §1
# [6] = target: Gal(b1-3)GalNAc(b1-3)Gal(a1-4)Gal(b1-4)Glc
# Method in brief: as §1
# [7] = target: Gal(b1-3)GlcNAc(b1-3)Gal(b1-3)GlcNAc
# Method in brief: as §1
# [8] = target: Gal(b1-3)[Fuc(a1-4)]GlcNAc(b1-3)Gal(b1-4)GlcNAc
# Method in brief: as §1
# [9] = target: Gal(b1-3)[Fuc(a1-4)]GlcNAc(b1-3)Gal(b1-4)[Fuc(a1-3)]GlcNAc
# Method in brief: as §1
# [10] = target: Gal(b1-4)GalNAc(a1-3)[Fuc(a1-2)]Gal(b1-4)GlcNAc
# Method in brief: as §1
# [11] = target: Gal(b1-4)GalNAc(b1-3)[Fuc(a1-2)]Gal(b1-4)GlcNAc
# Method in brief: as §1
# [12] = target: Gal(b1-4)Glc6S
# Method in brief: as §1
# [13] = target: Gal(b1-4)GlcNAc(b1-3)Gal(b1-4)[Fuc(a1-3)]GlcNAc(b1-3)Gal(b1-4)[Fuc(a1-3)]GlcNAc
# Method in brief: as §1
# [14] = target: Gal3S(b1-3)GalNAc
# Method in brief: as §1
# [15] = target: Gal3S(b1-4)GlcNAc6S
# Method in brief: as §1
# [16] = target: Gal4S6S(b1-4)GlcNAc
# Method in brief: as §1
# [17] = target: GlcA(b1-6)Gal
# Method in brief: as §1
# [18] = target: GlcNAc(b1-3)Gal(b1-3)GalNAc
# Method in brief: as §1
# [19] = target: GlcNAc(b1-4)GlcNAc(b1-4)GlcNAc
# Method in brief: as §1
# [20] = target: Kdn(a2-3)Gal(b1-3)GlcNAc
# Method in brief: as §1
# [21] = target: Man(a1-2)Man(a1-2)Man(a1-3)[Man(a1-2)Man(a1-3)[Man(a1-2)Man(a1-6)]Man(a1-6)]Man(b1-4)GlcNAc(b1-4)GlcNAc
# Method in brief: as §1
# [22] = target: Neu5Ac(a2-3)Gal(b1-4)GlcNAc(b1-3)Gal(b1-4)GlcNAc
# Method in brief: as §1
# [23] = target: Neu5Ac(a2-3)Gal(b1-4)GlcNAc(b1-6)[Gal(b1-3)]GalNAc
# Method in brief: as §1
# [24] = target: Neu5Ac(a2-3)Gal6S(b1-4)[Fuc(a1-3)]GlcNAc
# Method in brief: as §1
# [25] = target: Neu5Ac(a2-8)Neu5Ac(a2-8)Neu5Ac(a2-8)Neu5Ac(a2-3)[GalNAc(b1-4)]Gal(b1-4)Glc
# Method in brief: as §1
binder,measurement,setting,value
"C-Reactive Protein (Homo sapiens), P02741 (protein) MEKLLCFLVLTSLSHAFGQTDMSRKAFVFPKESDTSYVSLKAPLTKPLKAFTVCLHFYTELSSTRGYSIFSYATKRQDNEILIFWSKDIGYSFTVGGSEILFEVPEVTVAPVHICTSWESASGIVEFWVDGKPRVRKSLKKGYTVGAEASIILGQEQDSFGGNFEGSQSLVGDIGNVNMWDFVLSPDEINTIYLGGPFSPNVLNWRALKYEVQGEVFTKPQLWP",glycan array binding signal (z-score),[1],0.735
same,glycan array binding signal (z-score),[2],-0.478
same,glycan array binding signal (z-score),[3],-0.469
same,glycan array binding signal (z-score),[4],-0.603
same,glycan array binding signal (z-score),[5],-0.554
same,glycan array binding signal (z-score),[6],-0.576
same,glycan array binding signal (z-score),[7],1.62
same,glycan array binding signal (z-score),[8],-0.4
same,glycan array binding signal (z-score),[9],-0.468
same,glycan array binding signal (z-score),[10],-0.454
same,glycan array binding signal (z-score),[11],-0.521
same,glycan array binding signal (z-score),[12],0.381
same,glycan array binding signal (z-score),[13],0.095
same,glycan array binding signal (z-score),[14],0.199
same,glycan array binding signal (z-score),[15],1.48
same,glycan array binding signal (z-score),[16],2.24
same,glycan array binding signal (z-score),[17],-0.49
same,glycan array binding signal (z-score),[18],-0.505
same,glycan array binding signal (z-score),[19],1.94
same,glycan array binding signal (z-score),[20],-0.402
same,glycan array binding signal (z-score),[21],-0.496
same,glycan array binding signal (z-score),[22],-0.055
same,glycan array binding signal (z-score),[23],1.51
same,glycan array binding signal (z-score),[24],0.578
same,glycan array binding signal (z-score),[25],0.158
